For 13 molecules, growth results are on record in PubChem BioAssay (NCI).

The panel holds about 83,000 compounds, 20% with a hit somewhere; the sample as a whole holds those more often.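 Cells were grown in 96-well plates and exposed to the test compound at a single concentration for 48 hours; results are reported as percent growth, with values below 10 considered active.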 Unmarked numbers belong to inactive results. Activity calls are given as the source filed them.

Common to all, as to assay: NCI-60 one-dose screen, 48 h (100 = growth as untreated, 0 = no growth, -100 = all killed)
Details in all cases: 10 µM unless noted

Experiment [1] relates to NCI-H23 lung.
Experiment [2] has as its system NCI-H226 lung.
Experiment [3] has as its system NCI-H322M lung.
The subject of experiment [4] is HOP-62 NSCLC.
In experiment [5] the test system is NCI-H460 lung.
The subject of experiment [6] is HOP-92 NSCLC.
In experiment [7] the test system is NCI-H522 lung.
For experiment [8], the system named is A549/ATCC NSCLC.
The subject of experiment [9] is 786-0 renal.
The test system of experiment [10] is COLO 205 colon.

In the case of `O=c1[nH]c2cc(Cl)ccc2n1C1CCN(c2ccc3nnc(Cl)n3n2)CC1`, the growth in experiment [1] is 91%; in [2], 87.4%; in experiment [3], 87.7%; in experiment [4], 95.4%; in [5], 100%; in [6], 103%. In addition, the growth is 87.2% in experiment [7], 88.3% in [8], 97.3% in [9] and 107% in [10].
Regarding `CCOC(=O)c1ccc(N/C=C/C(=O)c2ccccc2)cc1`, the growth in experiment [1] is 103%; in experiment [2], 105%; in experiment [3], 97%; in [4], 111%; in [5], 104%; in experiment [6], 124%. In addition, the growth is 94.8% in experiment [7], 101% in experiment [8], 94% in experiment [9] and 101% in [10].
Regarding `Nc1nc(-c2cccc([N+](=O)[O-])c2)c(N=Nc2ccccc2Cl)s1`, the growth in [1] is 60.8%; in experiment [2], 70.4%; in experiment [3] it was 86.3%; in experiment [4], 56.1%; in experiment [5] it was 41%; in experiment [6] it was 31.8%. Besides, the growth in experiment [7] is 60.1%; in experiment [9], 52.6%; in experiment [10], 93.1%.
Regarding `COc1ccc(/C=C/C(=O)c2nnn(-c3ccc(C(=O)O)cc3)c2C)cc1OC`, the growth is 105% in [1]; 100% in experiment [2]; 91.3% in experiment [3]; 107% in [4]; 107% in experiment [5]; 102% in experiment [6]. Further, the values for the growth in experiment [7], in experiment [9] and in experiment [10] were 88.4%, 98.4% and 109%, respectively.
Take `Nc1cc(F)ccc1NC(=O)c1ccc(NC(=O)C/C=C/c2cccnc2)cn1`: the growth in experiment [1] is 32%; in experiment [2] it was 46.8%; in experiment [3], 40.2%; in [4], 29.6%; in experiment [5] it was 30%; in experiment [6] it was 5.74% (active). The growth in experiment [7] is -4.98% (active); in [9], 41.8%; in [10], 1.22% (active).
As to `Oc1ccc(CSc2nnc(-c3ccc(Cl)cc3)o2)c2cccnc12`, the growth is 27.6% in experiment [1]; 60.2% in [2]; 26.1% in experiment [3]; 21.5% in [4]; 5.72% (active) in experiment [5]; 21.8% in experiment [6]. Further, the growth in [7] was 32%; in experiment [9] it was 27.9%; in experiment [10] it was 97.4%.
As for `Cc1ccc(-c2cc3nc(C(Cl)Cl)nc(-c4ccccc4)n3n2)cc1`, the growth in [1] is 95.4%; in experiment [2], 103%; in [3] it was 74.3%; in experiment [4] it was 73.6%; in experiment [5] it was 46.9%; in experiment [6] it was 94.9%. Besides, the growth is 98.1% in experiment [7], 94.4% in experiment [9] and 54.3% in experiment [10].
As for `C=CCn1c(SCC(=O)Nc2cccc(C(=O)/C=C/c3cccc([N+](=O)[O-])c3)c2)nc2ccccc2c1=O`, the growth in experiment [1] is 89.3%; in [2] it was 83.6%; in [3], 95.4%; in experiment [4], 108%; in experiment [5], 93.4%; in experiment [6], 82.1%. The growth in experiment [7] was 89.3%; in [9], 94.8%; in experiment [10] it was 117%.
`COc1cc(/C=N/Nc2ccnc3cc(Cl)ccc23)cc(OC)c1O`: the growth in [1] is -42% (active); in experiment [2] it was 96.2%; in experiment [3] it was -45.1% (active); in experiment [4] it was -78% (active); in [5] it was -63.9% (active); in experiment [6], -74% (active). Moreover, the growth in [7] was -73.8% (active); in experiment [8] it was -82.2% (active); in experiment [9] it was -87.5% (active); in [10], 72%.
Take `CC(C)=CCc1c(O)c(CC=C(C)C)c2c(c1O)C(=O)C1=C[C@@H]3C[C@H]4C(C)(C)O[C@@](C/C=C(\C)C(=O)O)(C3=O)[C@@]14O2`: the growth is -59.3% (active) in [1]; 72.1% in [2]; 21.7% in experiment [3]; -13.7% (active) in experiment [4]; -41.8% (active) in experiment [5]; -21.8% (active) in experiment [6]. Further, the growth in experiment [7] is -51.4% (active); in experiment [9] it was -27.6% (active); in experiment [10] it was -94.2% (active).
On to `C/C(Cc1ccc(Cl)cc1)=C(/c1ccccc1)c1ccc(OCCN)cc1`, for which the growth in [1] is 98.2%; in [2] it was 91.4%; in experiment [3], 99.8%; in experiment [4], 108%; in [5] it was 104%; in [6] it was 91.6%. Also, the growth in experiment [7] was 96.1%; in experiment [9], 106%; in [10], 103%.
As for `COc1ccccc1/C=C/C(=O)c1nnn(-c2ccc(C(=O)O)cc2)c1C`, the growth in experiment [1] is 87.6%; in experiment [2], 94.7%; in experiment [3] it was 92.1%; in [4] it was 110%; in [5], 96.1%; in [6], 101%. In addition, the growth was 82.4% in [7], 93.2% in experiment [9] and 110% in experiment [10].
Turning to `CCNC(=O)Oc1ccc(/C(=C(/C)c2ccc(Cl)cc2)c2ccc(OCCN(C)C)cc2)cc1`, the growth in [1] is 87%; in experiment [2], 94.4%; in experiment [3] it was 90.5%; in [4], 80.2%; in experiment [5], 66.6%; in experiment [6] it was 45.1%. Further, the growth is 88.7% in experiment [7], 64.3% in [9] and 82.8% in experiment [10].
